Potency data for 39 compounds are collected here from PubChem BioAssay AID720517 (National Center for Advancing Translational Sciences (NCATS), 2013).

Inconclusive results are not listed. A call without a number means that no potency is given here. Calls of active or inactive are those of the source. The call rests on the fitted dose curve; in most records, active means well fitted activation curve with a large enough effect; inconclusive means small, poorly fitted or top-dose-only effect; inactive means flat fitted curve, though single readings scatter.

A short description of this test: qHTS for Inhibitors of Cell Surface uPA Generation: FP59 Counterscreen for Cherry-picked Compounds. Conditions: FP59 anthrax toxin cytotoxicity counterscreen, cells; series mostly up to 115 µM. Background: In qHTS, concentration-response curves come from the screen itself.
Turning to `CCc1nnc(NC(=O)CSc2nnnn2-c2cccc(C(C)=O)c2)s1`, the Potency entry was “inactive”.

As for `CCNc1nc(Nc2ccc(C)c(Cl)c2)c2cnn(C)c2n1`, the Potency entry is “inactive”.

For `COc1cc(CN2CCN(S(=O)(=O)c3ccccc3)CC2)cc(OC)c1OC`, the Potency entry was “inactive”.

For the compound `CCCn1c(N)c(C(=O)CSc2nnc(C3CC3)n2Cc2ccccc2)c(=O)[nH]c1=O`, the Potency result was “inactive”.

As for `O=C(NNC(=O)C1CC(c2cccs2)=NO1)Nc1ccccc1` (centres undefined), the Potency entry is “inactive”.

On to `O=C(/C=C/c1cccc(F)c1)Nc1cc(S(=O)(=O)N2CCOCC2)ccc1Cl`, for which the Potency result was “inactive”.

With `Cc1cc(/C=N/NC(=O)c2ccccc2F)c(C)n1-c1ccccc1`, the Potency result was “inactive”.

With `COc1ccc(CN2CCN(Cc3ccc(C(F)(F)F)cc3)CC2)cc1`, the Potency entry was “inactive”.

For the compound `CC1(C)C([N+](=O)[O-])C(c2ccc(F)cc2)NC(c2ccc(F)cc2)C1[N+](=O)[O-]` (centres undefined), the Potency entry was “inactive”.

`CCN(CC)S(=O)(=O)c1ccc(C(=O)Nc2nnc(COC)o2)cc1`: the Potency entry is “inactive”.

As to `CCC(C)Nc1cc(C)nc2ncnn12` (centres undefined), the Potency entry was “inactive”.

In the case of `NS(=O)(=O)c1ccc(CCNC(=O)c2ccc(Cl)s2)cc1`, the Potency result is “inactive”.

As for `Cc1cccc(C(=O)NC2CCN(CC(=O)N3CCOCC3)CC2)c1`, the Potency result is “inactive”.

Consider `Cn1nc(C(C)(C)C)c([N+](=O)[O-])c1C(=O)N1CCOCC1`, for which the Potency result is “inactive”.

For the compound `O=[N+]([O-])c1ccc(SCc2ccncc2)nc1`, the Potency result is “inactive”.

Regarding `CCOc1ccc(/C=N/NC(=S)Nc2c(C)cccc2C)cc1`, the Potency entry is “inactive”.

Turning to `COc1ccc(/C=C/C(=O)Nc2ccccc2Cl)cc1S(=O)(=O)N1CCOCC1`, the Potency result was “inactive”.

In the case of `C#CCOCCOCCOCCNc1nc(N2CCOCC2)nc(N2CCN(C(=O)[C@H](CCC(=O)O)n3cc([C@@H](N)CCCCN)nn3)CC2)n1`, the Potency entry was “inactive”.

On to `Cc1oc(-c2ccccc2F)nc1CS(=O)CC(=O)NCc1ccc(F)cc1` (centres undefined), for which the Potency result was “inactive”.

Take `CCOC(=O)Cn1c(=O)cc(C)c2cccc(C)c21`: the Potency result was “inactive”.

As to `CC(C)(C)n1ncc2c(=O)n(Cc3ccc(Cl)cc3)cnc21`, the Potency entry is “inactive”.

On to `COc1cc(NS(=O)(=O)c2ccc(NC(=S)NC(=O)COc3ccccc3OC)cc2)nc(OC)n1`, for which the Potency entry is “inactive”.

Regarding `CCC(C)C(NC(=O)c1ccccc1)C(=O)Nc1ccc(S(=O)(=O)Nc2cc(C)nc(C)n2)cc1` (centres undefined), the Potency result is “inactive”.

With `COc1ccc(N2CCN(C(=O)COc3ccc4c(C)c(C)c(=O)oc4c3C)CC2)cc1`, the Potency result is “inactive”.

In the case of `CCOC(=O)c1c(NC(=S)NC)sc2c1CCCC2`, the Potency result is “inactive”.

For `CC1CS(=O)(=O)CCN1N=Cc1ccc([N+](=O)[O-])o1` (centres undefined), the Potency result was “inactive”.

As to `C[C@H](CO)N1C[C@H](C)[C@@H](CN(C)C(=O)Nc2ccccc2)Oc2c(NS(=O)(=O)c3ccccc3)cccc2C1=O`, the Potency result is “inactive”.

As to `COC(=O)CSc1nc(N2CCOCC2)c2c(c1C#N)CCCC2`, the Potency entry is “inactive”.

`COC(=O)CCSCC(=O)N1N=C(c2ccc(OC)cc2)CC1c1cccc(OC)c1OC` (centres undefined): the Potency result is “inactive”.

Turning to `CCCCNC(=O)C1CCN(S(=O)(=O)c2c(C)noc2/C=C\c2ccc(OC)cc2)CC1`, the Potency entry is “inactive”.

Take `O=C(CCN1CCN(c2ccccc2F)CC1)Nc1ccc(F)cc1`: the Potency result was “inactive”.

For `COc1cc(C2/C(=C(\O)c3ccc4c(c3)CC(C)O4)C(=O)C(=O)N2CC2CCCO2)cc(OC)c1OC` (centres undefined), the Potency entry was “inactive”.

Regarding `O=C(Nc1ccc(S(=O)(=O)N2CCOCC2)cc1)c1cc(-c2ccccc2O)n[nH]1`, the Potency result is “inactive”.

Take `O=C(c1cc(COc2ccc(F)cc2Cl)on1)N1CCCCCC1`: the Potency entry is “inactive”.

Turning to `CCOc1ncccc1C(=O)NCc1ccccc1Cl`, the Potency entry is “inactive”.

For the compound `CCC(CC)Nc1ccc(C(CC(N)=O)NC(=O)Cc2ccc(Br)cc2)cc1[N+](=O)[O-]` (centres undefined), the Potency entry is “inactive”.

With `C=CCNC(=S)NCC=C`, the Potency result was “inactive”.

`CN1CC[C@]23c4ccccc4N[C@H]1[C@]21CCN(C)[C@H]3Nc2ccccc21`: the Potency entry is “inactive”.

In the case of `O=C(Nc1ccc(Cl)cn1)C1CCCN(c2ncnc3c2nc2n3CCCCC2)C1` (centres undefined), the Potency result was “inactive”.
